High-throughput results from PubChem.
Sampled rows, rich in hits. Any-hit rate of the full collection: about 22%.
CYP2C19 inhib – blockers of cytochrome P450 2C19 activity – biochemical, luminescence, ADME assay, primary screen. CYP2C19 Supersomes, luciferin-H EGE luminescence, 30 min. inhibition, % at 5 µM. actives 21% (n = 96,000). AID 778, 2007;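 active means CYP2C19 inhibition above a set limit at 5 µM in the primary screen, cut at about 50% in these data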;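 further: plate controls were negative control wells for no effect and 2.5 mM tranylcypromine positive control for full effect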
CYP2C9 activ – human CYP2C9 activators, primary screen, biochemical, luminescence; Cytochrome P450 2C9 (Homo sapiens), P11712; recombinant CYP2C9, luciferin-H conversion; stronger effect = higher value; factor 1 = untreated enzyme, 0 = blocked; activation factor at 5 µM; actives 1.4% (n = 96,000); AID 1024, 2008;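 active means activation factor of 2 or more for CYP2C9 at a 5 µM dose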;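 further: 0 = sulfaphenazole-blocked wells and 1 = vehicle-only wells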
Target sequence (P11712 whole entry, looked up): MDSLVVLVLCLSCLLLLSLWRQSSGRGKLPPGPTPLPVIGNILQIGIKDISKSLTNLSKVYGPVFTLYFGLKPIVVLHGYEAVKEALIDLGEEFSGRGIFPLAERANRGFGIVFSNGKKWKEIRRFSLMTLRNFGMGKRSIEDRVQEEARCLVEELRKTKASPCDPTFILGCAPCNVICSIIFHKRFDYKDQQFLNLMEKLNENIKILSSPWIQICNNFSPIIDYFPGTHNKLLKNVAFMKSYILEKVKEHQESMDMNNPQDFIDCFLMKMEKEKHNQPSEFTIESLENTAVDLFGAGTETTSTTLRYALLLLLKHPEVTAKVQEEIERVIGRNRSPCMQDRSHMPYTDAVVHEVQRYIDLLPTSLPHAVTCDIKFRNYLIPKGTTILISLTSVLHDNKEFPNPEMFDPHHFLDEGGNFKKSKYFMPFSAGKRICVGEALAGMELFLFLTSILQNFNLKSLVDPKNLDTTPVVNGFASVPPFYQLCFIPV
Measles CPE – compounds protecting cells from measles virus cytopathic effect, primary screen, measles RdRp inhibitor project, single point, MLSMR library, absorbance; actives 1.5% (n = 140,000); protection (pct of control), % at 4 µM; AID 841, 2007; Measles virus-infected cells, CPE protection; in the data active means protection mostly above about 24%, no sharp cut-off; inactive means mostly below about 26%
CYP2C19 activ – human CYP2C19 activators, primary screen, biochemical, luminescence | 96,000 tested, under 10 active | activation factor at 5 µM | AID 1025, 2008 | Cytochrome P450 2C19 (Homo sapiens), P33261 | recombinant CYP2C19, luciferin-H EGE luminescence; stronger effect = higher value; 0 = fully inhibited enzyme, 1 = untreated enzyme;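 active means activation factor of at least 2 at 5 µM in the primary screen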;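 further: 0 = wells with 2.5 mM tranylcypromine and 1 = vehicle-only wells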
CYP2C9 inh – blockers of cytochrome P450 2C9 activity – biochemical, luminescence, ADME assay, primary screen; AID 777, 2007; P11712; inhibition, % at 5 µM; actives 20% (n = 96,000); CYP2C9 Supersomes, luciferin-H conversion;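 active means blocking of liver enzyme CYP2C9 beyond about 50% at 5 µM, limit read from the data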
An asterisk follows results filed as active; x = no result shown.

SMILES	CYP2C19 inhib	CYP2C9 activ	Measles CPE	CYP2C19 activ	CYP2C9 inh
O=C(NC1CCS(=O)(=O)C1)C1CCCCN1S(=O)(=O)c1ccc(Cl)cc1 (centres undefined)	21	0.1	17	0.8	91*
COc1ccc(C(=O)Nc2nncs2)cc1S(=O)(=O)N1CC(c2ccccc2)CC1=O (centres undefined)	0	0.2	22	1	84*
CCCCSc1nnc(-c2cc3c(C(F)(F)F)nn(C)c3s2)n1C	2	2*	8	1	-99
Cc1onc(-c2ccccc2)c1C(=O)NCc1ccc2c(c1)OCO2	92*	0.4	4	0.1	57*
CN(C)CC(C)(C)CNS(=O)(=O)c1cccc(Cl)c1Cl	77*	0.7	5	0.2	32
Cc1ccc(NC(=O)c2cc(N3C(=O)C4CC=CCC4C3=O)ccc2N2CCOCC2)cc1Cl (centres undefined)	2	0.9	19	1	7
CC1CCN(C2=NC(=O)/C(=C/c3cn(-c4ccccc4)nc3-c3cccc(S(=O)(=O)N(C)C)c3)S2)CC1	39	0.4	13	0.6	56*
CCOC(=O)C1=C(N)OC2=C(C(=O)CC(C)(C)C2)C1C1CCCCC1 (centres undefined)	24	0.4	3	0.8	56*
COc1ccc(C(=O)N2CCN(S(=O)(=O)c3ccc(Cl)cc3)CC2)cc1OC	-7	0.8	6	1.1	20
COC(=O)CCSCC(=O)Nc1nnc(C)s1	-18	1.1	1	1.2	-14
CCOc1ccccc1C(=O)NCC(=O)OCC(=O)N1C(C)CCCC1C (centres undefined)	x	x	24	x	x
COc1ccc(-c2ccnc(SCC(=O)c3ccc(OC)c(OC)c3)n2)cc1	x	x	4	x	x
Cc1ccc(N2C(=O)C3C4C=CC(CNC(=S)Nc5cccc(Cl)c5)(O4)C3C2=O)cc1 (centres undefined)	x	x	5	x	x
Fc1ccc(-c2nc3ccccc3c3nc4ccccc4n23)cc1	x	x	30	x	x
O=c1[nH]c(SCc2n[nH]c(=S)n2-c2ccccc2)nc2sc3c(c12)CCC3	28	0.3	9	0.7	72*
CCCC(=O)Nc1ccc(C(=O)/C=C/c2ccc(SC)cc2)cc1	50*	0.3	6	0.5	73*
CC(=O)COc1ccc2c3c(c(=O)oc2c1)CCCC3	64*	0.6	12	0.4	42
Cc1ccc(C(=O)/C=C/c2ccco2)c(O)c1	x	x	6	x	x
CCCc1cc(C(=O)Nc2cccc(Cl)c2)no1	66*	0.9	15	0.3	8
N#Cc1ccccc1NC(=O)CSc1nccn1CCc1ccccc1	59*	1.4	9	0.4	-40
CC(C)c1nc(=S)c2ccccc2[nH]1	63*	0.5	17	0.4	53*
OC(c1ccc(Cl)cc1)C(O)c1nc2ccccc2[nH]1 (centres undefined)	77*	1	12	0.2	1
CC(C)(C)NC(=O)c1cccc(NC(=O)CSc2ccccc2)c1	4	0.7	6	1	35
Cc1ccc(N=C2NC(=O)/C(=C/c3cn(C)c4ccccc34)S2)cc1C	x	x	13	x	x
Cc1nc(SCC(C)C)[nH]c(=O)c1Cc1ccccc1	59*	1.1	6	0.4	-7
SMILES	CYP2C19 inhib	CYP2C9 activ	Measles CPE	CYP2C19 activ	CYP2C9 inh
O=S(=O)(Nc1ccc2nc(C(F)(F)F)[nH]c2c1)c1ccccc1	100*	0.2	2	0	81*
Cc1cc(NC(=O)Cn2nc3c(cc2=O)CCCC3)ccc1Br	88*	0.6	8	0.1	39
Cc1cc2nnc(SCc3ccccc3)n2c(N)n1	26	0.7	4	0.7	27
COc1ccc(NC(=O)NCc2cccn2C)c(OC)c1	62*	1	40	0.4	-3
CC(C)(C)NC(=O)COC(=O)c1cncc(Br)c1	6	1	15	0.9	-5
CN(CC(N)=O)S(=O)(=O)c1ccc(F)cc1	0	1.1	17	1	-5
CCCC1(C)Nc2ccccc2-c2nc3ccccc3n21 (centres undefined)	64*	0.4	8	0.4	59*
N#Cc1ccccc1Cn1c(-c2cscn2)nc2ccccc21	50*	0.8	6	0.5	24
O=C(CSc1ccc2ccccc2c1)Nc1nc2ccccc2[nH]1	x	x	42*	x	x
CCOc1ccccc1N1CCN(Cc2ccc(OC)c(OC)c2OC)CC1	x	x	2	x	x
CCCCOC(=O)c1ccc(NC(=O)/C=C/c2cccs2)cc1	x	x	11	x	x
COc1ccc(C)cc1-n1nnnc1SCn1nnc2ccccc2c1=O	20	1.1	21	0.8	-9
COc1cc(OC)cc(-c2cc3nc4c(c(N5CCN(c6ncccn6)CC5)n3n2)CCCC4)c1	95*	0.1	20	0	94*
CCCSC1=C(C#N)C(c2ccccc2C)CC(=O)N1 (centres undefined)	57*	0.6	10	0.4	39
COc1ccc(C)cc1NC(=O)C1CCCN(S(=O)(=O)c2cccc3nonc23)C1 (centres undefined)	x	x	14	x	x
CCOC(=O)c1c(-c2ccccc2)csc1NC(=O)C(C)NCc1ccco1 (centres undefined)	x	x	12	x	x
COc1cccc(N2CC(C(=O)Nc3ccc(C(=O)OC(C)C)cc3)CC2=O)c1 (centres undefined)	51*	0.3	10	0.5	71*
CCOC(=O)c1c(C)n(-c2ccc(C)cc2)c2c(C(C(C)=O)C(=O)O)c(Br)c(O)c(O)c12 (centres undefined)	-4	1	17	1	-2
S=c1nc(-c2ccccc2Cl)n(Cc2cccnc2)c2c1CCCC2	x	x	13	x	x
CCc1ccccc1NC(=O)CC(O)(C(=O)OC)C(F)(F)F (centres undefined)	48	0.8	21	0.5	23
O=C1C2C3C=CC(CC3)C2C(=O)N1c1nccs1 (centres undefined)	x	x	9	x	x
O=S(=O)(c1ccccc1Cl)N1CCCC(c2nc(-c3cccnc3)no2)C1 (centres undefined)	95*	0.2	4	0.1	79*
CC(C)N(Cc1nc(-c2ccccc2)no1)C(=O)COc1ccccc1	89*	0.4	17	0.1	64*
Cn1c(=O)c2c(n(C)c1=O)=NC1(CCCCC1)ON=2	23	0.9	2	0.8	14
COc1ccc(C(=O)Nn2cnc3ccccc3c2=O)c(OC)c1	24	1.1	14	0.8	-6
Cc1cccc(NS(=O)(=O)c2ccc3c(c2)Cc2cc(S(=O)(=O)Nc4cccc(C)c4C)ccc2-3)c1C	x	x	33	x	x
O=c1c(/C=N/Nc2ccccc2)c(Sc2nnnn2-c2ccccc2)nc2ccccn12	46	0.3	11	0.5	72*
CCOc1ccc(NC(=O)CNc2ccc(C)cc2Cl)cc1	78*	0.7	13	0.2	33
